TRHR agonist = activates the human TRH receptor | P34981 | TRHR cells, calcium flux fluo-8, FDSS agonist mode | activation, % at 2 µM | actives 0.18% (n = 360,000); also: 0% is about no effect
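Fluo-8-loaded TRHR cells; 10 s baseline, compound added, kinetic Ca2+ fluorescence read 1/s, agonist mode.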
D1 potentiator = potentiators of human D1 dopamine receptor | HEK293 TREx D1 cells, calcium flux, dopamine EC20 potentiation | potentiation, % at 10 µM | actives 0.036% (n = 360,000) | P21728; in the data active = potentiation above about 30%; also: 0% is about no effect
Target sequence (P21728 whole entry, looked up): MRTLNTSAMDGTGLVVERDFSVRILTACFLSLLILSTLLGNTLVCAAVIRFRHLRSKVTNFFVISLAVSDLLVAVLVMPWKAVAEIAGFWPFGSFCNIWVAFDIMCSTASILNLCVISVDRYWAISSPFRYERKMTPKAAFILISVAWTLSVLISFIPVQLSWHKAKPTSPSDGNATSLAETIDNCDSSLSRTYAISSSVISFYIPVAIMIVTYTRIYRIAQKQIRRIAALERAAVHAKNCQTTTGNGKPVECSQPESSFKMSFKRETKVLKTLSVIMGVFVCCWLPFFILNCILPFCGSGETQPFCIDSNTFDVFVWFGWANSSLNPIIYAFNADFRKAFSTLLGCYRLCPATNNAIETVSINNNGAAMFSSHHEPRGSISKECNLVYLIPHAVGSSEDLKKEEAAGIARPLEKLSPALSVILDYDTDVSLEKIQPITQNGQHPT
D1 ag = human D1 receptor agonism; P21728; AID 504660; HEK293 T-REx D1 cells, calcium flux, agonist mode; actives 1% (n = 360,000); activation, % at 2 µM; also: 0% is about no effect
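Agonism was scored from calcium flux recorded over 180 s (1 read/s) after pintool compound addition, following a 10-cycle baseline. Cells were inducible force-coupled HEK293 TREx D1, plated overnight at 30 C and loaded with no-wash calcium dye.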
TRHR enhancer = allosteric enhancers of human TRH receptor. TRHR cells, fluo-8 calcium fluorescence, EC20 TRH enhancement. actives 0.66% (n = 360,000). enhancement, % at 2 µM; in the data active = enhancement above about 30%; also: 0% is about no effect
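TRHR-expressing cells loaded with fluo-8 calcium dye were read kinetically (ex 480/em 530) during compound addition, then stimulated with an EC20 of TRH (10 nM final). Enhancement of the Gq-mediated intracellular calcium response was scored.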
D1 antag = human D1 dopamine receptor antagonism | P21728 | HEK293 TREx D1 cells, calcium flux, dopamine EC80; hits give low values | activity change, negative = inhibition, % at 10 µM | AID 504652 | actives 3.2% (n = 360,000); in the data active = activity change below about -30%; also: % is scaled to controls: 0 for no effect and ±100 for the full control effect
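Inducible Hek293 Trex D1 cells (tetracycline, overnight, 30 C). Calcium dye 30–90 min RT. Antagonist mode: EC80 dopamine added after 180 s compound read.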
Active calls of the source: *; ! = not confirmed by another sample. In the library only some 4.7% were active in any assay of this set; here they are far more common. Rule as the data show it, unless noted: active = activation above about 30%; inactive = the rest.

Results for COc1ccccc1N1CCN(CCCNC(=O)c2nnc(Cc3ccc(F)cc3Cl)o2)CC1 ?
TRHR agonist: 0; D1 potentiator: -5; D1 ag: 5; TRHR enhancer: -3; D1 antag: -39*

Results for Brc1ccc(-c2csc(/N=C/N3CCOCC3)n2)cc1 ?
TRHR agonist: -1; D1 potentiator: -10; D1 ag: 0; TRHR enhancer: 4; D1 antag: -33*

What do the screens show for `O=C(Nc1ccc(Cl)cc1)c1ccc(-n2cnnc2)cc1`?
TRHR agonist: 0; D1 potentiator: -4; D1 ag: 1; TRHR enhancer: -1; D1 antag: 3

How did CC(=O)N(C(C)=O)N1C(=O)c2cccc3c(N4CCOCC4)ccc(c23)C1=O do in these assays?
TRHR agonist: 15; D1 potentiator: -3; D1 ag: 31*; TRHR enhancer: 0; D1 antag: -2

What do the screens show for `COc1ccc(NC(=O)Nc2ccc3c(c2)CCC3)cc1OC`?
TRHR agonist: 0; D1 potentiator: 0; D1 ag: 2; TRHR enhancer: -3; D1 antag: 7

What do the screens show for `Cc1cccc2sc(N(CCCN(C)C)C(=O)c3ccc(C(=O)c4ccccc4)cc3)nc12`?
TRHR agonist: 1; D1 potentiator: -3; D1 ag: 24; TRHR enhancer: 17; D1 antag: -31*

What do the screens show for `NCCc1cnc[nH]1`?
TRHR agonist: 0; D1 potentiator: -3; D1 ag: 53*!; TRHR enhancer: -1; D1 antag: -12

How did Nc1ccc(-c2nc3ncccc3o2)cc1 do in these assays?
TRHR agonist: 0; D1 potentiator: -6; D1 ag: -1; TRHR enhancer: 2; D1 antag: -34*

Results for COc1ccc(C2CCCN2CC(O)COc2ccccc2C(C)C)cc1 (stereo unspecified) ?
TRHR agonist: 1; D1 potentiator: -5; D1 ag: 9; TRHR enhancer: 13; D1 antag: -30*

How did CCc1ccc(NC(=O)C(=O)NCCc2csc(-c3cccc(F)c3)n2)cc1 do in these assays?
TRHR agonist: 0; D1 potentiator: -1; D1 ag: 3; TRHR enhancer: 1; D1 antag: -10

Results for O=C1C(=O)N(Cc2ccco2)C(c2cccc(Cl)c2)/C1=C(\O)c1ccc2c(c1)OCCO2 (stereo unspecified) ?
TRHR agonist: 0; D1 potentiator: 0; D1 ag: 2; TRHR enhancer: 2; D1 antag: -53*

What do the screens show for `O=C(Nc1ccc(CN2CCOCC2)cc1)c1ccco1`?
TRHR agonist: 0; D1 potentiator: -4; D1 ag: 2; TRHR enhancer: -6; D1 antag: -35*

Results for CCC(CC)C(=O)NCc1nc2cccnc2n1Cc1ccc(F)cc1 ?
TRHR agonist: 0; D1 potentiator: -1; D1 ag: 0; TRHR enhancer: 0; D1 antag: 22

Results for Cc1ccc(-n2nc(-c3ccc(N)cc3)cc2N)cc1 ?
TRHR agonist: 0; D1 potentiator: 0; D1 ag: 0; TRHR enhancer: 0; D1 antag: -7

How did Cc1ccc(NC(=O)Nc2cccs2)c(C)c1 do in these assays?
TRHR agonist: 0; D1 potentiator: 1; D1 ag: 11; TRHR enhancer: -2; D1 antag: -41*

What do the screens show for `COc1ccccc1-c1cc2nc(C)c(CCC(=O)NCc3ccco3)c(C)n2n1`?
TRHR agonist: -1; D1 potentiator: -10; D1 ag: 2; TRHR enhancer: -2; D1 antag: 4

How did COC(=O)N/N=C(\C)c1cccs1 do in these assays?
TRHR agonist: 0; D1 potentiator: 5; D1 ag: 0; TRHR enhancer: 2; D1 antag: -5

What do the screens show for `O=C(Nc1ccccc1)Nc1ccc2c(c1)CCC2`?
TRHR agonist: 0; D1 potentiator: -1; D1 ag: 13; TRHR enhancer: -3; D1 antag: -13

Results for Cc1cc(N2CCOCC2)n2ncc(-c3ccc(Cl)cc3)c2n1 ?
TRHR agonist: 1; D1 potentiator: -5; D1 ag: 2; TRHR enhancer: -2; D1 antag: -33*
